Data on 40 compounds can be found in PubChem BioAssay (EPA / NIEHS).

The source made the active and inactive calls. The calls were made as follows: active = hit-call score of the fitted dose curve at least 0.9, where 1 is the maximum; inactive = score below 0.9.

Read-out in this assay: Glutathione S-transferase M3 (GSTM3), GSTM3 (gene 2947)
The experiment in a line: LTEA_HepaRG_GSTM3: Life Technologies and Expression Analysis (LTEA) Assay for Glutathione S-transferase M3 (GSTM3) using HepaRG (AID 2283501). Conditions: mRNA level, 48 h; actives raise or lower the signal. The procedure:
LTEA_HepaRG is a cell based, multiplexed-readout assay that uses HepaRG, a human liver cell line, with measurements taken at 48 hours after chemical dosing on a 96-well plate.LTEA_HepaRG_GSTM3 is one of 102 assay component(s) measured in the LTEA HepaRG cell culture assay. It is a marker of Oxidative Stress.Data from the assay component LTEA_HepaRG_GSTM3 was analyzed into 1 endpoint. This assay endpoint, LTEA_HepaRG_GSTM3, was analyzed with bidirectional fitting relative to DMSO as the negative control and baseline of activity. Using a type of inducible reporter, measures of mRNA induction for gain or loss-of-signal activity can be used to understand regulation of transcription factor activity. To generalize the intended target to other relatable targets, this assay endpoint is annotated to the transferase intended target family, where the subfamily is alkyl and aryl transferase.
A total of 1060 chemcials from the ToxCast library were tested in eight-point concentration-response experiments. Cell culture and cytotoxicity assays were conducted at Thermo Fisher Scientific's Custom Services facility (Madison, WI). A single lot of human HepaRG cells (Thermo Fisher Scientific, Frederick, MD) was used for the cell culture experiments. 96-well format collagen type I coated plates of human HepaRG cells were prepared using established methods. Briefly, cryopreserved HepaRG cells were thawed, plated at a density of approximately 100,000 cells/well in HepaRG Thaw, Plate, and General Purpose media (HPRG770, Thermo Fisher Scientific), and incubated for 48 hours. 0.5% DMSO was selected as vehicle control to balance the requisite need of DMSO in HepaRG cultures to maintain differentiation (for example, baseline metabolism, proportions of hepatocytes vs. cholangiocytes), while enabling further hepatic receptor pathway activation (for example, PXR and CAR) in response to chemical exposure. 48 hours after plating, the culture medium was replaced with HepaRG Serum-Free Incudtion Media. Cells were exposed to each test chemical in duplicate and maintained in CO2 incubators for another 48 hours. Chemical plates were thawed to room temperature and 200x concentrations of treatment groups were prepared. 8-point conentration-reponse curves were made with the highest exposure at 100 uM, followed by half-log dilutions, all in 0.5% DMSO. Each test plate contained variouse controls, induction positive controls (1mM phenobarbital), cytotoxicity positive controls ([…] aflatoxin B1), vehicle controls (0.5% DMSO), and total lysis controls (0.5% DMSO). Cell morphology images were taken using an Essen IncuCyte FLR automated microscope, with six 96-well plates imaged in about 24 minutes. Images were captured and exported and JPEG files. Spent culture media was transfered to black-well plates for the LDH assay, and remaining media was sorted at -80 C for later use. Cells were treated with RLT buffer and frozen until shipped for gene expression analysis. Total RNA was isolated from the cell suspension in 75 uL of Buffer RLT (Qiagen, Germantown, MD 20874) by Quintiles/Expression Analysis (Durham, NC) using a custom isolation procedure. Total RNA from each plate well was transferred to a preamplification plate. Fluidigm's 96.96 Dynamic ArrayTM (Fluidigm, Amsterdam, the Netherlands) technology was used for gene expression analyses by quantitative reverse transcription polymerase chain reaction (qRT-PCR, performed by Quintiles/Expression Analysis, Durham, NC)89. Standard TaqManTM Assays (Applied Biosystems/ThermoFisher Scientific, Foster City, CA) were used to assess the expression of 93 genes selected based on their selectivity and sensitivity to important hepatic receptors known to be modulated by environmental chemicals; importance in human hepatocyte functionality; and hepatotoxicity. […]
Turning to `CCCCc1nc2cccnc2n1Cc1ccc(-c2ccccc2-c2nnn[nH]2)cc1`, the compound was classed as inactive. With `Cc1cn([C@H]2C=C[C@@H](CO)O2)c(=O)[nH]c1=O`, the outcome was inactive. On the same count and under the same terms, the value for `CN(C)CCCN(C)CCCN(C)C` was “inactive”; that for `O=C(O)c1cccnc1` was “inactive”; that for `Cc1c(C)c2c(c(C)c1O)CCC(C)(COc1ccc(CC3SC(=O)NC3=O)cc1)O2` (stereo not given) was “inactive”. Regarding `CCCCCCC(CCCCCCCCCCC(=O)OCC(COC(C)=O)OC(C)=O)OC(C)=O` (stereo not given), the result was inactive. Same read-out and setting: the value for `CCCCCCCCCC[N+](C)(C)[O-]` was “inactive”.

With `CN(C)CCCN1c2ccccc2Sc2ccc(Cl)cc21`, the result was inactive. In the case of `CCCCC(CC)CO` (stereo not given), the compound was classed as inactive.

Turning to `Oc1ccc(O)cc1`, the result was inactive.

With `C/C=C/c1ccc(OC)cc1`, the compound was called inactive.

For `CC(=O)OCC(COC(C)=O)OC(C)=O`, the call was inactive. For the compound `Nc1nc(=S)c2[nH]cnc2[nH]1`, the call was inactive. For `O=C1NC(=O)C(c2ccccc2)(c2ccccc2)N1`, the outcome was inactive. For the compound `COC(=O)CCCC(=O)OC`, the call was inactive. With `CC(N)=O`, the result was inactive. For the compound `COC(=O)CCC(=O)OC`, the result was inactive. As to `O=C1O[C@H]([C@H](O)CO)C(O)=C1O`, the call was inactive. `CC(C)NCC(O)c1ccc(O)c(O)c1` (stereo not given): the half-maximal activity concentration (AC50) was 0.273 µM (active). As to `CC(=O)OC1CC(C)OC(C)O1` (stereo not given), the compound was classed as inactive.

As for `Cc1ccc(-c2cc(C(F)(F)F)nn2-c2ccc(S(N)(=O)=O)cc2)cc1`, the compound was called inactive. Take `CCCC(=O)O`: the call was inactive.

For the compound `Cc1occc(=O)c1O`, the call was inactive. In the case of `CO[C@@H]1COCC[C@@H]1N[C@@H]1CC[C@@](C(=O)N2CCc3ncc(C(F)(F)F)cc3C2)(C(C)C)C1`, the result was inactive. With `O=C(N[C@@H](c1ccccc1)[C@@H]1CCCCN1)c1cccc(C(F)(F)F)c1Cl`, the compound was classed as inactive. For `O=C(O)CC(O)(CC(=O)O)C(=O)O`, the compound was called inactive. Turning to `CCCCCCCC(=O)OC`, the outcome was inactive.

On to `CC1(C)C(=O)NC(=O)N1CO`, for which the call was inactive. Still for that read-out and setting: the same measure for `NC1CCCCC1`: “inactive”. On to `CC(COCC(C)OC(=O)c1ccccc1)OC(=O)c1ccccc1` (stereo not given), for which the call was inactive. Take `OCC(O)CO`: the compound was classed as inactive. `CCCCCCCCCCCCCCOS(=O)(=O)O`: the compound was called inactive. For the compound `Nc1nc(Cl)nc2c1ncn2[C@H]1C[C@H](O)[C@@H](CO)O1`, the compound was called inactive.

As for `CC(C)c1cccc(C(C)C)c1`, the call was inactive. For the compound `NCCOCCOCCN`, the call was inactive. Regarding `NC(=Nc1ccccc1)Nc1ccccc1`, the result was inactive. Turning to `CN(C)C(=O)NC1(c2ccccc2)CCN(CCC[C@]2(c3ccc(Cl)c(Cl)c3)CCCN(C(=O)c3ccccc3)C2)CC1`, the outcome was inactive. For `CC(C)(O)c1ccc(CNC(=O)c2cccnc2Oc2ccc(F)cc2)cc1`, the call was inactive.

Take `CCc1nc(N)nc(N)c1-c1ccc(Cl)cc1`: the call was inactive. In the case of `CCc1cc(C2=C(C(=O)O)N(c3ccccc3C(F)(F)F)S(=O)(=O)c3ccccc32)cc2c1OCO2`, the compound was classed as inactive.

One may read the AC50 as the concentration at which the activity in the assay is half-maximal.
